Data reported in PubChem BioAssay (Tox21).
Inconclusive results are not listed. Unmarked numbers belong to inactive results. Activity calls are given as the source filed them. Unless noted, calls follow the shape of the full dose curve.

test system: thyroid hormone receptor (rat, GH3 cells); experiment: qHTS assay to identify small molecule agonists of the thyroid receptor (TR) signaling pathway (AID 743066); details: GH3.TRE-Luc cells, TR agonist luciferase, 24 h; series mostly up to 83.9 µM; activation: at the top concentration
% is scaled to controls: 0 for no effect and ±100 for the full control effect.

Compared with `NC/C=C/C(=O)O`, `CC/C=C\CCOC(=O)CCCCC` is higher in “activation” value: 1.52% for the first, 1.56% for the second.

Compared with `CCCCCCCCc1ccc(S(=O)(=O)O)cc1`, `CC1=NN(c2cc(Cl)c(S(=O)(=O)O)cc2Cl)C(=O)C1N=Nc1ccc(S(=O)(=O)O)cc1` (stereo unspecified) is higher in “activation” value: -9.63% for the first, 2.77% for the second.

Going from `COC(=O)c1ccc(OC)cc1` to `COc1ccc2nc(NC(=O)Nc3ccccc3)sc2c1`, the “activation” value falls from 0.826% to -2.16%.

Going from `FC(F)(F)c1ccccc1` to `CN1CCN(c2c(F)cc3c(=O)c(C(=O)O)cn4c3c2SCC4)CC1`, the “activation” value rises from -0.152% to 1.4%.

In the case of `CCc1cc(Cl)c(OC)c(C(=O)NC[C@@H]2CCCN2CC)c1O`, the outcome is reported as “inactive”.

Going from `C=CC1CO1` (stereo unspecified) to `OCCN1CCN(CCO)CC1`, the “activation” value rises from 0.647% [at 95.2 µM] to 2.94% [at 95.2 µM].

Compared with `CC(=O)Oc1cc(C(C)C)c(OCCN(C)C)cc1C`, `CCCCOc1cc(C(=O)NCCN(CC)CC)c2ccccc2n1` is lower in “activation” value: 0.649% [at 39.4 µM] for the first, -5% [at 39.4 µM] for the second.

target: Estrogen receptor (Homo sapiens) (UniProt P03372); experiment: qHTS assay to identify small molecule antagonists of the estrogen receptor alpha (ER-alpha) signaling pathway (AID 743069; active = well fitted curve in the direction sought with a large enough effect in the signal ratio in the repeat runs, not every such curve was filed as active; the % refers to the signal ratio); details: HEK293 ER-alpha-UAS-bla, beta-lactamase ratio, antagonist mode; series mostly up to 69.4 µM; activity, negative = inhibition: at the top concentration
How it was run: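 HEK293 ER-alpha-UAS-bla GripTite cells, held overnight in 2% charcoal-stripped FBS, 5,000 cells/well, preincubated 4 h, then compound plus 17beta-estradiol for 18 h at 37C. Beta-lactamase read by LiveBLAzer B/G FRET substrate, 2 h at room temperature.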

Estrogen receptor (Homo sapiens), sequence (P03372 whole entry, looked up): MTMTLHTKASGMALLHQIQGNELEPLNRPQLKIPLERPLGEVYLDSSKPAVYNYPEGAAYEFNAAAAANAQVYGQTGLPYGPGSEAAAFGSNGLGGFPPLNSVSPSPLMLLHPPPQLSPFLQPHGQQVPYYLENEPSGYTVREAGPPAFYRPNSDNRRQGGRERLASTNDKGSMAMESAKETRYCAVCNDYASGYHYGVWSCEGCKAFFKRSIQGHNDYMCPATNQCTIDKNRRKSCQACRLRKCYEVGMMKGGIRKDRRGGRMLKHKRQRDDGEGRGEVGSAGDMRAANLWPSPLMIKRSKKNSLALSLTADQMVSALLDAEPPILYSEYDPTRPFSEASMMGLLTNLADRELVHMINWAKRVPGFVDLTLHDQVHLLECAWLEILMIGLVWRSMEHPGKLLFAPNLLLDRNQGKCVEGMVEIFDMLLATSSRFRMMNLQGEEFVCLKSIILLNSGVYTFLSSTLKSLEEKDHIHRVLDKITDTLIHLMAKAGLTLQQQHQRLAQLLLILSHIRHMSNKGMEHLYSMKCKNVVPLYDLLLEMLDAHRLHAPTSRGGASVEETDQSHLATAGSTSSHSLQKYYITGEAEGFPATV

First: CC(C)S
Second: C[C@]12C(=O)OC(=O)[C@H]1[C@H]1C=C[C@@H]2C1
The “activity, negative = inhibition” value of the first is higher: -3.26% [at 79.1 µM] for the first, -7.35% [at 79.1 µM] for the second.

Compared with `O=S(=O)(O)C(F)(F)F`, `Cc1cccc(C)c1NC(=O)CN1CCCCCC1` is lower in “activity, negative = inhibition” value: 31.1% for the first, 12.3% for the second.

In the case of `CC/C=C\CCOC(=O)CCCCC`, the “activity, negative = inhibition” value is reported as 16.9%.

In the case of `COc1ccc(S(=O)(=O)Nc2nnc(CC(C)C)s2)cc1`, the Potency is reported as “inactive”.

test system: not listed separately; experiment: qHTS assay to identify small molecule antagonists of the estrogen receptor alpha (ER-alpha) signaling pathway - cell viability counter screen (AID 743074); details: ERalpha-bla HEK293 viability, CellTiter-Glo luminescence, 18 h; series mostly up to 69.4 µM; activity, negative = cytotoxicity: at the top concentration;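 also: HEK293 cells carrying ER-alpha-UAS-bla reporter stimulated with 17beta-estradiol; nearly all actives have a fitted effect of over 45% in size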

Compared with `O=C(O)CN(CCN(CC(=O)O)CC(=O)O)CCN(CC(=O)O)CC(=O)O`, `CC/C=C\CCOC(=O)CCCCC` is higher in “activity, negative = cytotoxicity” value: -14.7% for the first, 11.2% for the second.

First: CC1(C)C(=O)N(Cl)C(=O)N1Br
Second: CC1=C(O)C(=O)OC1C (stereo unspecified)
The “activity, negative = cytotoxicity” value of the first is higher: 25.1% for the first, -11% for the second.

Compared with `CCNCCO`, `CC(C)=CCCC(C)CCOC=O` (stereo unspecified) is lower in “activity, negative = cytotoxicity” value: 4.56% for the first, -1.77% for the second.

Going from `O=S(=O)(O)C(F)(F)F` to `O=c1[nH]c(=O)n([C@H]2C[C@H](O)[C@@H](CO)O2)cc1C(F)(F)F`, the “activity, negative = cytotoxicity” value rises from -14.5% to 19.9%.

First: CC1CN(c2ccccc2)NC1=O (stereo unspecified)
Second: Oc1ccccc1F
The “activity, negative = cytotoxicity” value of the first is higher: 3.17% for the first, -15.9% for the second.

First: CC(C)C[C@H](NC(=O)OCC1c2ccccc2-c2ccccc21)C(=O)O
Second: COc1ccc2nc(NC(=O)Nc3ccccc3)sc2c1
The “activity, negative = cytotoxicity” value of the first is higher: 10.2% for the first, -11.5% for the second.

Compared with `O=c1oc2c(O)c(O)cc3c(=O)oc4c(O)c(O)cc1c4c23`, `CC1=NN(c2cc(Cl)c(S(=O)(=O)O)cc2Cl)C(=O)C1N=Nc1ccc(S(=O)(=O)O)cc1` (stereo unspecified) is higher in “activity, negative = cytotoxicity” value: -9.18% for the first, -8.91% for the second.

First: CC(=O)Nc1ccc(C)c(Cl)c1
Second: COC(=O)c1ccc(OC)cc1
The “activity, negative = cytotoxicity” value of the first is lower: -1.14% for the first, 5.88% for the second.

Compared with `Cc1cccc(C)c1NC(=O)CN1CCCCCC1`, `CN1CCN(c2c(F)cc3c(=O)c(C(=O)O)cn4c3c2SCC4)CC1` is lower in “activity, negative = cytotoxicity” value: 2.34% for the first, -3.71% for the second.

Compared with `CCOC(=O)C1CC(=O)C(=C(O)C2CC2)C(=O)C1` (stereo unspecified), `NC/C=C/C(=O)O` is higher in “activity, negative = cytotoxicity” value: -14.7% for the first, -3.72% for the second.

Compared with `CCN(CCCc1ccccc1)CCCc1ccccc1`, `CCCCOc1cc(C(=O)NCCN(CC)CC)c2ccccc2n1` is higher in “activity, negative = cytotoxicity” value: -21.3% [at 32.6 µM] for the first, -11.1% [at 32.6 µM] for the second.

In the case of `CC(=O)Oc1cc(C(C)C)c(OCCN(C)C)cc1C`, the “activity, negative = cytotoxicity” value is reported as 18.8% [at 32.6 µM].

Compared with `CC(C)S`, `CC(C)(CO)[C@@H](O)C(=O)NCCC(=O)O` is lower in “activity, negative = cytotoxicity” value: 25.1% [at 79.1 µM] for the first, 10.1% [at 79.1 µM] for the second.

First: COc1cc(Cl)ccc1Cl
Second: C[C@]12C(=O)OC(=O)[C@H]1[C@H]1C=C[C@@H]2C1
The “activity, negative = cytotoxicity” value of the first is lower: -13.1% [at 79.1 µM] for the first, 19.1% [at 79.1 µM] for the second.

Going from `C=CC1CO1` (stereo unspecified) to `OCCN1CCN(CCO)CC1`, the “activity, negative = cytotoxicity” value rises from -8.57% [at 79.1 µM] to 8.78% [at 79.1 µM].

In the case of `ClC(Cl)Cl`, the Potency is reported as “inactive”.
In the case of `COc1ccc(S(=O)(=O)Nc2nnc(CC(C)C)s2)cc1`, the Potency is reported as “inactive”.
With `CCc1cc(Cl)c(OC)c(C(=O)NC[C@@H]2CCCN2CC)c1O` the Potency was “inactive”.
